D1 antag: antagonists of human D1 dopamine receptor; activity change, negative = inhibition, % at 10 µM; P21728; actives 3.2% (n = 360,000); HEK293 TREx D1 cells, calcium flux, dopamine EC80; active compounds read low; in the data active = activity change below about -30%
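Allosteric or orthosteric antagonism assessed as attenuation of the calcium response to EC80 dopamine, added 180 s after compound, in induced HEK293 Trex D1 cells loaded with no-wash calcium dye.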
D1 agonist: activates the human D1 dopamine receptor; P21728; HEK293 T-REx D1 cells, calcium flux, agonist mode; activation, % at 2 µM; actives 1% (n = 360,000); AID 504660; in the data active = activation above about 30%
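Tetracycline-induced HEK293 TREx D1 cells, force-coupled to calcium signalling, were dye-loaded with a no-wash calcium kit. Compound was pin-added after a 10 s baseline. Fluorescence was read kinetically at 1 cycle/s for 180 s, with calcium rises flagged as agonism.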
D1 potentiator: human D1 dopamine receptor positive modulation; AID 504651; potentiation, % at 10 µM; HEK293 TREx D1 cells, calcium flux, dopamine EC20 potentiation; actives 0.036% (n = 360,000); in the data active = potentiation above about 30%
D3 antag: D3 dopamine receptor (human) antagonism; P35462; D3R cells, DiscoveRx beta-arrestin luminescence, antagonist mode; active compounds read low; max response, negative = inhibition, %; actives 2.5% (n = 360,000); AID 652054; in the data active = max response below about -50%; inconclusive = no clear call, values can overlap the other calls
Target sequence (P35462 whole entry, looked up): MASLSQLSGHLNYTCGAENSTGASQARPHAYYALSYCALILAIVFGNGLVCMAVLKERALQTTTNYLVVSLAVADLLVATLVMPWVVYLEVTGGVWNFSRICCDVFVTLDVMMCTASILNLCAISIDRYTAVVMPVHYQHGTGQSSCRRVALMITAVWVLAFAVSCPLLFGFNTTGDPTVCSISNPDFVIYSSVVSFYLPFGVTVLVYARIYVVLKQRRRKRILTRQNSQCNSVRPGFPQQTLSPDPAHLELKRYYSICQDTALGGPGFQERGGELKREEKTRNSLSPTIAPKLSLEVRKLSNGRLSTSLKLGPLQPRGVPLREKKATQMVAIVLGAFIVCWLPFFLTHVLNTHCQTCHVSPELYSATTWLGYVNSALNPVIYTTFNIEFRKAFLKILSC
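Cells plated overnight at 1500 cells/well, then exposed to library compounds with dopamine controls for 90 minutes at 37 degrees C. DiscoveRx reagent added for 30–60 minutes at room temperature; luminescence read, quantitative HTS format.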
D3 ag: D3 dopamine receptor (human) agonism. P35462. D3R DiscoveRx beta-arrestin cells, luminescence, 90 min. max activation, %. actives 0.58% (n = 410,000); in the data active = max activation above about 30%
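Cells at 1500/well, incubated overnight, then treated with pinned compounds (dopamine as control) for 90 min at 37 degrees C. DiscoveRx reagent added for 30 - 60 minutes at room temperature; luminescence read.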
Each line names hits and unclear results; the compound was inactive in the other large screens. Sampled rows, rich in hits. Any-hit rate of the full collection: about 6%.

NC(=O)c1ccc(N=Cc2c(O)n(Cc3ccco3)c(=O)[nH]c2=O)cc1	none
CCN1/C(=C\C=C\C2=[N+](CC)c3ccccc3C2(C)C)C(C)(C)c2ccccc21	D1 agonist 204.1, D3 antag -96.2
CCN(CC)c1ccc(N=Cc2c(O)n(CCc3ccc(OC)c(OC)c3)c(=O)[nH]c2=O)cc1	D1 agonist 40
CCN(CC)c1ccc(N=Cc2c(O)n(Cc3ccco3)c(=O)[nH]c2=O)cc1	D1 agonist 31
CC(NCc1ccccc1Cl)C(O)c1ccccc1 (stereo unspecified)	D3 antag inconclusive
COC(=O)[C@]12CCC(C)(C)C[C@H]1[C@H]1C(=O)C=C3[C@@]4(C)C=C(C#N)C(=O)C(C)(C)[C@@H]4CC[C@@]3(C)[C@]1(C)CC2	none (no result: D1 antag, D1 agonist, D1 potentiator, D3 antag)
Cc1ccsc1C(=O)C1CCCN(Cc2cc3ccccc3o2)C1 (stereo unspecified)	D3 antag inconclusive
CCc1cc(OC)c(C[C@@H](C)N)cc1OC	none (no result: D1 antag, D1 agonist, D1 potentiator, D3 antag)
COc1cc2c(cc1OC)C1[C@H]3C(=CC[C@H]1OC2O)CCN3C (stereo partly specified)	D3 antag -54 (no result: D1 antag, D1 agonist, D1 potentiator)
COc1ccc(CCN(C)Cc2ccc(F)cc2F)cc1OC	D3 antag -77
CN1CC(C(=O)c2cccc(C(F)(F)F)c2)C(c2ccc(Cl)cc2)C1 (stereo unspecified)	D1 agonist 31
O=C(c1cccc2ccccc12)C1CCCN(C2CCC2)C1 (stereo unspecified)	D3 antag -51.1
O=C(CNS(=O)(=O)c1ccc(Br)s1)N1CCC2(CC1)OCCO2	D3 antag -54.6
Cc1ccc(S(=O)(=O)NCC2CCC(C(=O)N3CCC4(CC3)OCCO4)CC2)cc1 (stereo unspecified)	D1 antag -55.2, D3 antag inconclusive
CC(C)Cc1nc(N2CCNCC2)c(C#N)c2c1CCC2	D3 antag inconclusive
Cc1ccc(N2C(=O)/C(=C/N3CCN(C(=O)c4ccco4)CC3)C(=O)NC2=S)cc1C	D1 antag -34.5
CN1CCN(Cc2cc(C(C)(C)C)c(O)c(C(C)(C)C)c2)CC1	D3 antag -82.1
CCOC(=O)C1(CCc2ccccc2)CCN(Cc2cccc3c2OCO3)CC1	D1 antag -42, D3 antag -81
c1ccc2c(CCNC3CCCCC3)c[nH]c2c1	none
COc1ccc(F)cc1C(=O)C1CCCN(Cc2ccc(O)cc2)C1 (stereo unspecified)	D3 antag -65
CCCCCCCSc1cc(OC)c(CCN(C)C)cc1OC	D1 agonist 201, D3 antag -66
COCC(=O)N(c1c(C)cccc1C)C(C)C(=O)OC (stereo unspecified)	none (no result: D1 antag, D1 agonist, D1 potentiator, D3 antag)
Cc1cccc(NP(=O)(Oc2ccccc2F)Oc2ccccc2F)c1	none
Cc1c(Cl)cccc1NC(=O)CN1C(=O)C(C)N=C(c2ccccc2)c2ccccc21 (stereo unspecified)	none (no result: D3 antag)
O=C(c1cccc2ccccc12)C1CCCN(Cc2ccon2)C1 (stereo unspecified)	D3 antag -67.7
O=C(C1CCCN(S(=O)(=O)c2cccc3nsnc23)C1)N1CCC2(CC1)OCCO2 (stereo unspecified)	D1 antag -36
CCN(CC)c1ccc(CN(C)CCc2ccc(OC)c(OC)c2)cc1	D3 antag inconclusive
Cc1cccc(N2C(=O)/C(=C/N3CCN(C(=O)c4ccco4)CC3)C(=O)NC2=S)c1	none
CCOP(=S)(OCC)SCSc1ccc(Cl)cc1	D3 ag 48 (no result: D1 antag, D1 agonist, D1 potentiator, D3 antag)
Cc1ccc(CN2CCCC(C(=O)c3sccc3C)C2)o1 (stereo unspecified)	D3 antag -51.8
CCCCCSc1cc(OC)c(CCN)cc1OC	D1 agonist 31
Cc1nnc2n1-c1sc(CCc3ccc(CC(C)C)cc3)cc1C(c1ccccc1Cl)=NC2C (stereo unspecified)	none (no result: D1 antag, D1 agonist, D1 potentiator, D3 antag)
O=[N+]([O-])c1cccc(CCl)c1	D3 antag -116.9 (no result: D1 antag)
Cc1ccc2nc(N3CCC(C(=O)N4CCC5(CC4)OCCO5)CC3)sc2c1	D3 antag -51.0
CN1CCN(c2ccc(/C=C3\C(=O)NC(=S)N(c4cccc(Br)c4)C3=O)o2)CC1	D1 agonist 90
CC(=O)Nc1cc(C(=O)N2CCC3(CC2)OCCO3)ccc1S(=O)(=O)c1ccc(C)cc1	none
CCC(=O)OC1(c2ccccc2)CCN(C)CC1	none (no result: D1 antag, D1 agonist, D1 potentiator, D3 antag)
O=C(Nc1ccc(C(F)(F)F)cc1)OC1CN2CCC1CC2 (stereo unspecified)	D1 agonist 30
CC(=O)Nc1ccc(OC(=O)N(C)c2ccc(C)cc2)cc1	D1 antag -38.0
CCn1c(O)c(C=Nc2ccc(S(N)(=O)=O)cc2)c(=O)[nH]c1=S	none
CCCCc1ccc2[nH]cc(CCN)c2c1	D1 agonist 90.0, D3 ag 65.1
ClC1=C(Cl)[C@]2(Cl)[C@@H]3[C@@H]4C[C@@H]([C@H]5O[C@@H]45)[C@@H]3[C@@]1(Cl)C2(Cl)Cl	none (no result: D1 antag, D1 agonist, D1 potentiator, D3 antag)
N#Cc1c(Br)n(C2OC(CO)C(O)C2O)c2ncnc(N)c12 (stereo unspecified)	D3 ag 38 (no result: D1 antag, D1 agonist, D1 potentiator)
CC(=O)OCC(=O)[C@H]1CC[C@H]2[C@@H]3CC[C@H]4C[C@H](O)CC[C@]4(C)[C@H]3C(=O)C[C@]12C	D3 antag -85
CCc1nc(N2CCNCC2)c(C#N)c2c1CSC(C)(C)C2	D3 antag -74
COc1ccc(NC(=O)CN2C3CCC2CC(O)(c2cccnc2)C3)cc1OC (stereo unspecified)	none
O=C(c1ccc(CNS(=O)(=O)c2ccc(Br)cc2)cc1)N1CCC2(CC1)OCCO2	none
CCN1C(=O)C(=Cc2ccc(N3CCOCC3)o2)C(=O)N(CC)C1=S	D1 agonist 66
C[C@]12CC[C@H](O)C[C@H]1CC[C@@H]1[C@@H]2CC[C@]2(C)[C@@H](c3ccc(=O)oc3)C[C@H]3O[C@]132	none (no result: D1 antag, D1 agonist, D1 potentiator, D3 antag)
CCn1ccnc1CN1CCCC(C(=O)c2cc(F)ccc2OC)C1 (stereo unspecified)	none
CC(C)(N)Cc1ccc(Cl)cc1	none (no result: D1 antag, D1 agonist, D1 potentiator, D3 antag)
CN(C)c1ccc(/C=C/[N+](=O)[O-])cc1	D1 agonist 92
Cc1ccc(-n2nc(C)c3c2NC(=O)CSC3c2ccc(O)cc2)cc1Cl (stereo unspecified)	none (no result: D3 antag)
CCOP(=O)(OCC)C(NC(=O)c1ccc(Cl)cc1)=C(Cl)Cl	none
CC(C)Oc1cccc(NC(=O)c2ccccc2C(F)(F)F)c1	none (no result: D1 antag, D1 agonist, D1 potentiator, D3 antag)
CCCSc1cc(OC)c(CCN)cc1OC	none (no result: D1 antag, D1 agonist, D1 potentiator, D3 antag)
COc1cc(/C=C2\C[C@H]3[C@@H]4CC=C5C[C@@H](N6CCCC6)CC[C@]5(C)[C@H]4CC[C@]3(C)[C@H]2O)cc(OC)c1OC	D3 antag -70 (no result: D1 antag, D1 agonist, D1 potentiator)
C[C@@H]1O[C@@H](O[C@@H]2C=C3CC[C@@H]4C(CC[C@]5(C)[C@@H](c6ccc(=O)oc6)CC[C@]45O)[C@@]3(C)CC2)[C@H](O)[C@H](O)[C@H]1O (stereo partly specified)	D3 ag 36.2
O=c1[nH]c(=S)n(Cc2ccco2)c(O)c1C=NCc1cccs1	D3 antag -70
COc1ccc(OC)c(CC(C)N)c1 (stereo unspecified)	none (no result: D1 antag, D1 agonist, D1 potentiator, D3 antag)
COc1ccc(NP(=O)(Oc2ccccc2OC)Oc2ccccc2OC)cc1	none
CC(=O)Nc1ccc(OC(=O)N(C)c2ccccc2)cc1	none
C[C@]12CC[C@H]3[C@@H](CCC4=CC(=O)CC[C@@]43C)[C@@H]1CC[C@@H]2OC(=O)CCc1ccccc1	none (no result: D1 antag, D1 agonist, D1 potentiator, D3 antag)
CC(C)CCNC(=O)CN1C(=O)CN=C(c2ccccc2)c2ccccc21	none
